Bioassay records from PubChem BioAssay.
A selection: hits, their analogues and other compounds. The true share with any hit is near 2.4%.
D2 antag: HTS Assay for Allosteric Antagonists of the Human D2 Dopamine Receptor: Primary Screen for Antagonists | AID 485344, 2010 | HEK293 TREx D2 cells, calcium flux, dopamine EC80 | D(2) dopamine receptor (Homo sapiens), P14416 | inhibition, % at 10 µM | 340,000 compounds, 2% hits; in the data active means inhibition above about 30%; inactive means below that, where a call was filed
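Calcium flux kinetic readout in an inducible HEK293 TREx D2 line plated overnight at 30 C. After 180 s compound exposure, an EC80 dopamine challenge follows with another 180 s kinetic read to detect antagonism.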
D2 PAM-1: HTS Assay for Positive Allosteric Modulators of the Human D2 Dopamine Receptor: Primary Screen for Potentiators; HEK293 T-REx D2, calcium flux, EC20 dopamine potentiation; potentiation, % at 10 µM; 340,000 compounds, 0.34% hits; AID 485347, 2010;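 active means potentiation over 3 SD above the plate norm, cut at about 30% in these data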
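Potentiation of an EC20 dopamine calcium response is measured in a force-coupled, tetracycline-inducible Hek293 Trex D2 line. Compound-only kinetic reads over 180 s flag agonists before dopamine addition.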
D2 ag-1: HTS Assay for Allosteric Agonists of the Human D2 Dopamine Receptor: Primary Screen for Agonists; D(2) dopamine receptor (Homo sapiens), P14416; HEK293 T-REx D2 cells, calcium flux agonist mode; activation, % at 2 µM; 340,000 compounds, 0.53% hits; AID 485358, 2010;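 active means activation over 3 SD above normal in the single-dose calcium agonist read, cut at about 30% in these data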
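HEK293 Trex D2 cells, tetracycline-induced, o/n 30 C 5% CO2; no-wash Ca dye, RT 30–90 min; 10-cycle baseline, 23 nl cpd added, kinetic Ca read 180 s; agonist hits = positive Ca response.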
D2 ag-2: Beta-Arrestin HTS for Positive Allosteric Modulators of the Human D2 Dopamine Receptor: Agonists | DiscoveRx PathHunter D2 beta-arrestin, luminescence, 90 min; 100% = 57 uM dopamine signal | activation, % (concentration not given with the values) | 360,000 compounds, 0.084% hits | D(2) dopamine receptor (Homo sapiens), P14416; in the data active means activation above about 40%; inconclusive means between about 15% and that limit
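DiscoveRx PathHunter D2 beta-arrestin cells (2,100/well) attached overnight, then compound-stimulated 90 min at 37 C in HBSS/10 mM HEPES/0.1% Tween-20 buffer; beta-galactosidase complementation read by luminescence after 1 h at ambient temperature. Dopamine 57 uM final (EC100) as control.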
D2 PAM-2: Beta-Arrestin HTS for Positive Allosteric Modulators of the Human D2 Dopamine Receptor: Potentiators; 360,000 compounds, 0.23% hits; potentiation, % (concentration not given with the values); AID 624464, 2012; D(2) dopamine receptor (Homo sapiens), P14416; DiscoveRx D2 beta-arrestin cells, luminescence, 90 min; 100% = 57 uM dopamine signal; in the data active means potentiation above about 50%; inconclusive means mostly about 30% to 49%
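PathHunter beta-arrestin assay in DiscoveRx D2 cells. Compounds were added with an EC20 of dopamine (50 nM final) for 90 min at 37 deg C. Luminescence was read 1 h after detection reagent, with 57 uM dopamine as the EC100 control.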
D3 arrestin ag: qHTS of D3 Dopamine Receptor Agonist: D3 Dopamine Receptor B-arrestin Agonist Confirmatory Assay. DiscoveRx D3 beta-arrestin cells, luminescence, 90 min. Potency, µM (series often up to 76.9 µM), hits mostly activators. shares compounds with D2 ag-1. AID 720506, 2013. 2,300 compounds, 4% hits; further: nearly all actives have a fitted effect of over 70% in size
Target sequence (P35462 whole entry, looked up): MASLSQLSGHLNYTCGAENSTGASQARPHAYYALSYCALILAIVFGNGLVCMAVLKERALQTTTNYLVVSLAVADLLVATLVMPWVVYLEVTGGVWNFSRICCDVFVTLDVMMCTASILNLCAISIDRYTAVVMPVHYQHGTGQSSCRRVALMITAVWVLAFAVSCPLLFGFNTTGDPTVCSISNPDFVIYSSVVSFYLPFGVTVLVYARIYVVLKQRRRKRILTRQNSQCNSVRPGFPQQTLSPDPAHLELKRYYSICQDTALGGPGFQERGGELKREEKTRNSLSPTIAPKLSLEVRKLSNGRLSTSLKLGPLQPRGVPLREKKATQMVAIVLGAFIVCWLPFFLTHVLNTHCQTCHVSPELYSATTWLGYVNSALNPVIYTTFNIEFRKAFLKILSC
D2 ag-3: qHTS of D3 Dopamine Receptor Agonist: D2 Dopamine Receptor B-arrestin Agonist Counterscreen | DiscoveRx PathHunter D2 beta-arrestin, luminescence, 90 min; response scale: percent relative to full dopamine signal | Potency, µM (highest dose often 76.9 µM), most hits filed as activators | 2,300 compounds, 5.9% hits | shares compounds with D2 ag-1 | AID 720507, 2013; further: nearly all actives have a fitted effect of over 70% in size
A number is an active result; . = inactive; ? = inconclusive; / = no result shown. Unless noted, the call rests on the fitted dose curve; in most records, active means well fitted activation curve with a large enough effect; inconclusive means small, poorly fitted or top-dose-only effect; inactive means flat fitted curve, though single readings scatter.

SMILES	D2 antag	D2 PAM-1	D2 ag-1	D2 ag-2	D2 PAM-2	D3 arrestin ag	D2 ag-3
Cc1cc(OCC(=O)OCC(=O)N2CCCc3ccccc32)ccc1Cl	/	/	/	.	.	/	/
Cc1cccc(C(=O)NNC(=S)NC(=O)c2cccs2)c1	.	.	.	.	.	.	.
Cc1cc(C)nc(/N=C(\N)Nc2ccc(SC(F)F)cc2)n1	.	.	49	.	.	.	.
O=C(NC1CCCCC1)c1cc(C2CC2)nn1-c1ccccc1	/	/	/	.	.	.	.
O=C(/C=C/c1cccs1)NC1CCCC1	.	.	.	.	.	/	/
O=C(c1ccco1)N1CCN(Cc2ccccc2Br)CC1	78.5	.	75.6	?	?	?	50.1µM
CCCCN(CC)CCCNC(=S)Nc1ccc2nc(N3CCN(C)CC3)cc(C)c2c1	40	.	71	.	.	.	.
c1ccc(CN2CCN(c3ncccn3)CC2)cc1	83.6	.	86.3	55.5	?	?	2.51µM
O=C(Nc1ccn(CC(=O)N2CCN(c3ccccn3)CC2)c(=O)n1)OCc1ccccc1	.	.	.	.	.	.	.
O=C1CSC(=Nc2ccccc2)N1Cc1ccccc1	/	/	/	.	.	.	.
O=C(Nc1cccc(OC(F)(F)F)c1)[C@@H]1O[C@H](CO)[C@H](O)[C@H](O)[C@H]1O	/	/	/	.	.	/	/
COc1cccc(C(=O)/C=C/Nc2ccc(S(=O)(=O)Nc3cc(OC)nc(OC)n3)cc2)c1	.	.	.	.	.	/	/
Nc1nc2ccccc2n1/N=C/c1ccc([N+](=O)[O-])s1	.	.	.	.	.	?	.
Cc1ccc(-c2cc(C(F)F)nc(NCc3cccs3)n2)cc1	.	.	.	.	.	/	/
Cc1ccc(S(=O)(=O)N2CCN(C(=O)c3ccccc3Cc3ccccc3)CC2)c(C)c1	.	.	.	.	.	/	/
CC1CCCC(NC(=O)C2COc3ccccc3O2)C1C (stereo not drawn)	.	.	.	.	.	.	.
CCC(NC(=S)NC1CCCCC1)c1ccc(C)cc1 (stereo not drawn)	.	.	.	/	/	/	/
Cc1cc2n(n1)SC(Nc1cccc3ccccc13)N2 (stereo not drawn)	.	.	.	.	.	/	/
C=CCNc1ncnc2c1ncn2[C@H]1CN(Cc2ccc(-c3ccccc3)cc2)C[C@@H](CO)O1	/	/	/	.	.	/	/
CCN(CC)C(=O)COc1ccc(/C=C(\C#N)S(=O)(=O)c2ccccc2)cc1OC	/	/	/	.	.	/	/
Cn1nc(C(F)(F)F)c(-c2ccccc2)c1NC(=O)c1ccco1	.	.	.	.	.	/	/
COc1ccc(NC2=NCCCCC2)cc1	.	.	.	.	.	/	/
Cc1ccc(CN2CCN(c3cccc4[nH]ccc34)CC2)cc1	72	.	73	?	.	.	?
CN(c1ccc(C(=O)NCC2CCCO2)cc1)S(=O)(=O)c1ccc(Cl)cc1 (stereo not drawn)	/	/	/	.	.	/	/
O=C(CN1C(=O)c2cccc([N+](=O)[O-])c2C1=O)N1CCc2ccccc2C1	/	/	/	.	.	/	/
SMILES	D2 antag	D2 PAM-1	D2 ag-1	D2 ag-2	D2 PAM-2	D3 arrestin ag	D2 ag-3
CN(C)c1ccc(S(=O)(=O)N2CCCCC2)cc1NC(=O)C1CSC2(C)CCC(=O)N12 (stereo not drawn)	.	.	.	.	.	.	.
COc1ccccc1N1CCN(C(=O)c2cc3c(=O)oc4ccc(C)cc4c3s2)CC1	/	.	.	/	/	/	/
COc1ccccc1CNC(=O)COC(=O)c1ccc(N2CCCC2=O)cc1	.	.	.	.	.	.	.
Cc1cc(NC(=O)c2ccccc2F)on1	.	.	67.8	.	.	.	.
O=c1nc2ccccc2c2n1CC(CN1CCN(c3ccccc3F)CC1)N2 (stereo not drawn)	.	.	.	.	.	.	.
CCCCCCc1cc2cc(C(=O)OCC)c(=O)oc2cc1O	.	.	.	.	.	/	/
COc1ccc2[nH]cc(C3N4CC5(C)CN3CC(C)(C4)C5=O)c2c1 (stereo not drawn)	.	.	58.4	.	.	.	.
N#Cc1ccc(CSc2nnc(NC(=O)C3CC(=O)N(c4ccc5c(c4)OCCO5)C3)s2)cc1 (stereo not drawn)	.	.	.	.	.	/	/
